Test results taken from the supplement of paper PMC12067093, “Discovery and optimisation of a covalent ligand for TRIM25 and its application to targeted protein ubiquitination” (Chemical Science, 2025).
Targets with the largest changes are over-represented here; the source holds about 21,000 in all.

Compound: Cc1cc(ccc1-c1ccccc1)C(=O)N1CCCN(CC1)C(=O)CCl [compound 10]
Assay: probe-labelled cysteine peptide fold change vs DMSO (competition) (log2 fold change); higher = less target engagement (more negative = stronger competition)
Conditions: THP-1, incubation time: 4 h
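Further: competitive profiling in live THP-1 cells: cysteine peptides tagged with an iodoacetamide desthiobiotin (IA-DTB) probe, intensity after compound treatment relative to DMSO-treated cells.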

Target | probe-labelled cysteine peptide fold change (10 µM) | probe-labelled cysteine peptide fold change (50 µM)
MTCH2_Q9Y6C9_49_QVCQLPGLFSYAQHIASIDGR (UniProt Q9Y6C9) | -0.0446 | 0.0916
MAPK9_P45984_222_GCVIFQGTDHIDQWNK (UniProt P45984) | -0.0703 | 0.0724
MGMT_P16455_145_GNPVPILIPCHR (UniProt P16455) | -1.04 | -1.29
MCEE_Q96PE7_166_DCGGVLVELEQA (UniProt Q96PE7) | -0.0643 | 0.17
MKI67_P46013_643_SQHDILQMICSK (UniProt P46013) | -0.612 | -2.28
MED1_Q15648_135_VAHHGENPVSCPELVQQLR (UniProt Q15648) | -0.0375 | -0.395
MYD88_Q99836_168_FDAFICYCPSDIQFVQEMIR (UniProt Q99836) | 0.412 | -1.05
LRCH4_O75427_283_GSALGDLAPSRPPSFSPCPAEDLFPGHR (UniProt O75427) | -1.16 | -1.33
MPC2_O95563_54_WGLVCAGLADMARPAEK (UniProt O95563) | -0.141 | -1.31
MRPS31_Q92665_356_HFMELVTCGLSK (UniProt Q92665) | 0.0457 | -0.112
LUC7L3_O95232_58_SDLGPCEK (UniProt O95232) | -0.112 | -0.363
MYBBP1A_Q9BQG0_338_HYGEHVCTAK (UniProt Q9BQG0) | 0.0441 | 0.083
MAPK9_P45984_177_TACTNFMMTPYVVTR (UniProt P45984) | -0.494 | -1.64
M6PR_P20645_145_AVVMISCNR (UniProt P20645) | -0.268 | -0.155
